Compounds with a hit are over-represented: about 2.3% of the library has one in this group of screens.
Mcl1-Bid inh – Mcl-1/Bid interaction inhibition; Q07820; TR-FRET Mcl-1/Bid-Dy647 peptide binding, 1536-well; inhibition, % at 21.7 µM; actives 0.97% (n = 220,000); AID 1021;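 active means compounds that cut the binding signal by more than half at the single screening dose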;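 further: His-tagged Mcl-1 with europium anti-His antibody binding Bid BH3 peptide; 0% = Mcl-1 plus peptide wells and 100% = peptide-only wells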
Bcl-xL primary – Bcl-xL (human) inhibition; Q07817; AID 2129; inhibition, % at 10.9 µM; GST-Bcl-xL / FITC-Bim BH3 peptide fluorescence polarization; actives 0.7% (n = 320,000);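 active means inhibition above the mean of all tested compounds plus 3 SD, cutoff set per campaign, cut at about 30% in these data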;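 further: 0% = DMSO wells and 100% = unlabeled Bim-BH3 peptide competitor; inhibitors lower millipolarization by displacing the labeled peptide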
GLD-1 TGE inh – GLD-1-TGE RNA interaction inhibition (C. elegans) | Q17339 | purified GLD-1 + fluorescein TGE RNA, fluorescence polarization | actives 0.44% (n = 320,000) | inhibition, % at 5.96 µM;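 active means percent inhibition above a per-plate cutoff, the plate mean of test compounds plus 3 SD, cut at about 30% in these data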;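 further: 0% = DMSO wells with GLD-1 and probe and 100% = wells lacking GLD-1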
Target sequence (Q17339 whole entry, looked up): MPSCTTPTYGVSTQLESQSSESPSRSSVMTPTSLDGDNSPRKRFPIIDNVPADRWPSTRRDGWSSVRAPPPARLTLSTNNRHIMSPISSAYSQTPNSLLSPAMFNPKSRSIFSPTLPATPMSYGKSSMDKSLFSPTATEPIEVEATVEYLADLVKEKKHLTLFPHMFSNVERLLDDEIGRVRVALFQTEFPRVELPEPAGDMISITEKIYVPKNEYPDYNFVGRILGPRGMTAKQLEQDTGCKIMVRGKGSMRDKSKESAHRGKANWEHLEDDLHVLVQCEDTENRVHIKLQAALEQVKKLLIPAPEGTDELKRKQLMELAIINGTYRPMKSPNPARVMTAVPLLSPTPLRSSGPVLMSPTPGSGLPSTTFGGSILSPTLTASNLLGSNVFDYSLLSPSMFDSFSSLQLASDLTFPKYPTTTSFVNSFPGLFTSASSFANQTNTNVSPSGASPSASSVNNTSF
MCL1 BIM primary – inhibitors of human MCL1 binding to BIM-BH3 peptide; Q07820; GST-MCL1 / FITC-Bim-BH3 fluorescence polarization; inhibition, % at 10.9 µM; actives 0.68% (n = 320,000); AID 2057;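 active means inhibition above the mean inhibition of all tested compounds plus 3 SD, set per campaign, cut at about 40% in these data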;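 further: 0% = DMSO wells and 100% = unlabeled Bim-BH3 peptide control; higher means more loss of mP so more displacement of Bim peptide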
Mcl-1 Bim block – human Bim-Mcl-1 interaction inhibition. actives 0.1% (n = 190,000). inhibition, % at 10 µM. Bead-based flow cytometry, Bim peptide-Mcl-1 binding. AID 1009; in the data active means inhibition above about 40%;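 further: 0% = no compound tracer wells and 100% = peptide blocker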
Mcl1-Noxa inh – disrupts binding of human Mcl-1 to Noxa peptide; Q07820; TR-FRET Mcl-1/Noxa peptide binding, 2 h; inhibition, % at 21.7 µM; actives 1.5% (n = 220,000);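 active means compounds that cut the protein-peptide binding signal by more than 50% relative to plate controls in a single-dose test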;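 further: His-tagged Mcl-1 with rhodamine Noxa BH3 peptide and terbium anti-His antibody; 0% = Mcl-1 plus Noxa peptide wells and 100% = peptide-only wells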
* marks the source's active call; other numbers are inactive results; nt = no result given.

SMILES | Mcl1-Bid inh | Bcl-xL primary | GLD-1 TGE inh | MCL1 BIM primary | Mcl-1 Bim block | Mcl1-Noxa inh
Cc1ccc(C(=O)NNc2c3ccccc3nc3ccccc23)cc1 | 11.8 | 16.1 | 7.1 | 17.0 | nt | 81.2*
CSc1cccc(CN2CCCC(CNC(=O)c3ccco3)C2)c1 (stereo unspecified) | nt | 1.6 | 2.4 | 4.2 | nt | nt
CC(=O)c1cccc(NC(=O)CSc2nnc(C(C)N(C)C)n2-c2ccc(F)cc2)c1 (stereo unspecified) | nt | 2.8 | 4.1 | 4.2 | nt | nt
COc1ccc2[nH]cc(C3N4CC5(C)CN3CC(C)(C4)C5=O)c2c1 (stereo unspecified) | 55.0* | 1.2 | 1.5 | 4.8 | 2.0 | 2.8
CC1CCN(CCC(=O)Nc2ccc(F)c(F)c2)CC1 | nt | 4.1 | 6.3 | 1.2 | nt | nt
CC1(NC(=O)CC(c2ccccc2)(c2ccccc2)c2ccccc2)CCN(Cc2ccc(-c3ccccc3)cc2)C1=O (stereo unspecified) | nt | nt | 3.6 | nt | nt | nt
CCCCCC1CC(CC#CCN2CCOCC2)C(=O)O1 (stereo unspecified) | 51.1* | 11.0 | -2.0 | 14.6 | 0.0 | -1.4
COCC(=O)Oc1c(Sc2ccccc2[N+](=O)[O-])c(C)nn1C(C)(C)C | -5.8 | 6.6 | 5.8 | 7.3 | 1.0 | 26.5
COC(=O)c1cc2c(cc1NC(=O)CSCCc1ccccn1)OCO2 | -2.5 | 30.8* | -7.6 | 26.0 | 0.0 | 13.5
Cc1ccc2[nH]c3c(c2c1)CN(C(=O)CN1CCCc2ccccc21)CC3 | -5.8 | 33.2* | -8.0 | 29.2 | 0.0 | 7.6
C=C(C)C(=O)Nc1cccc(C2=NOC3(C2)C[C@@H](C(N)=O)N(C(=O)C2(C)CC2)C3)c1 (stereo partly specified) | -117.6 | 0.6 | 3.5 | -14.4 | nt | 60.5*
NC1=NC[C@H](Cc2ccccc2)N1CCc1cccc(F)c1 | -23.0 | 6.7 | 6.8 | -1.2 | nt | 16.4
O=C(COC(=O)C1CC1)Nc1ncc(C(F)(F)F)cc1Cl | -32.6 | 32.0* | 25.5 | 25.6 | 2.0 | -8.2
COc1cccc(CN2CCSCC2)c1 | 62.2* | 2.5 | -2.2 | 0.3 | 0.0 | 41.2
COc1ccc(NC(=O)c2cc(-c3cc(OC)c(OC)c(OC)c3)nc3ccccc23)cc1OC | nt | 2.2 | 6.2 | 3.9 | nt | nt
C=C(C)C(=O)Nc1cccc(C2=NOC3(C2)C[C@H](C(N)=O)N(C(=O)/C=C/C)C3)c1 (stereo partly specified) | -54.2 | -2.4 | 0.9 | -26.5 | nt | 76.1*
COc1cc(NC(=O)CCc2c(C)noc2C)c(Cl)cc1C(=O)O | nt | nt | 5.5 | nt | nt | nt
CSc1nnc2ccc(-c3cccs3)nn12 | -4.9 | 3.9 | 8.1 | -5.1 | 42.0* | 2.7
CCn1cc(C(=O)Nc2ccccc2C(=O)OC)cn1 | nt | 3.2 | 5.3 | 4.3 | nt | nt
CC(C)[n+]1ccn(C2=C([O-])c3ccccc3C(=O)/C2=N\S(=O)(=O)c2ccccc2)c1 | 84.2* | 4.1 | 3.6 | 5.4 | nt | -0.8
COc1ccc(O)c(C(=O)C2c3ccccc3C(=O)N2c2ccc(C)cc2)c1 (stereo unspecified) | -15.8 | 31.1* | 16.6 | 36.8 | nt | 31.0
COC(=O)Cc1c(C)[nH]n(-c2cc(Cl)cc(Cl)c2)c1=O | -59.1 | 7.4 | 2.9 | 13.9 | 0.0 | 11.6
CCc1ccc(NC(=O)NCC2CCN(c3ccc(OC)cc3)C2)cc1 (stereo unspecified) | -129.4 | 10.0 | 0.6 | 5.1 | nt | 73.3*
CC(=O)CC1(C)OC(N)=C(C#N)C1(C#N)C#N (stereo unspecified) | nt | 45.4* | 56.8* | 35.2 | 0.0 | nt
COCCn1c(SCC(=O)Nc2nc3ccccc3s2)nnc1-c1ccoc1C | 5.4 | -2.0 | -0.1 | 1.4 | -1.0 | -2.2
O=C(O)c1ccc(NS(=O)(=O)c2ccc3c(c2)C2C=CCC2C(c2ccccc2F)N3)cc1 (stereo unspecified) | 4.2 | nt | nt | nt | -1.0 | 93.1*
COc1cccc(-c2ccc3c(N)c(C(=O)NC4CC4)sc3n2)c1 | -25.6 | -5.6 | 5.0 | 3.0 | nt | 21.5
Cc1ccc(CSc2nnc(SCC(=O)N/N=C/c3c[nH]c4ccccc34)s2)cc1 | 89.7* | nt | nt | nt | 2.0 | 75.7*
CCOC(=O)c1c(C)oc2c1c1c(c3ccccc32)OCN(Cc2cccnc2)C1 | 9.5 | nt | nt | nt | 1.0 | 71.1*
C=CCn1c(=N)n(CC(O)c2ccco2)c2ccccc21 (stereo unspecified) | -13.0 | 33.8* | 15.1 | 30.7 | -5.0 | -0.3
